# Measured values: PubChem BioAssay AID2778 (National Center for Advancing Translational Sciences (NCATS), 2010)
# Inconclusive results are not listed. Values without a mark were called inactive. The source made the active and inactive calls. The call rests on the fitted dose curve; in most records, active means well fitted inhibition curve with a large enough effect; inconclusive means small, poorly fitted or top-dose-only effect, or effect the other way; inactive means flat fitted curve, though single readings scatter.
# Biological target: Menin (Homo sapiens) (UniProt O00255)
# Assay: Confirmation of Inhibitors Targeting the Menin-MLL Interaction in MLL Related Leukemias: Confirmation in an HTRF (commercial TR-FRET) Assay using His-tagged menin and biotin-labeled MLL peptide
# Settings: His-menin / biotin-MLL peptide binding; series mostly up to 126 µM; activity change, negative = inhibition: at the top concentration
# Method in brief: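 Compounds were incubated 1 hr at ambient with a preformed His6-menin (200 nM)/biotinylated MLL-w.t. peptide (80 nM) complex in Tris pH 7.5 buffer; anti-His Eu-cryptate (3.5 nM) and SA-XL665 (10 nM) added, TR-FRET read after 1h.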
# On the % scale 0 is the no-effect control and ±100 the full control effect; potency means the concentration at half of the fitted maximal effect.
# Chain of Menin (Homo sapiens) (O00255 whole entry, looked up): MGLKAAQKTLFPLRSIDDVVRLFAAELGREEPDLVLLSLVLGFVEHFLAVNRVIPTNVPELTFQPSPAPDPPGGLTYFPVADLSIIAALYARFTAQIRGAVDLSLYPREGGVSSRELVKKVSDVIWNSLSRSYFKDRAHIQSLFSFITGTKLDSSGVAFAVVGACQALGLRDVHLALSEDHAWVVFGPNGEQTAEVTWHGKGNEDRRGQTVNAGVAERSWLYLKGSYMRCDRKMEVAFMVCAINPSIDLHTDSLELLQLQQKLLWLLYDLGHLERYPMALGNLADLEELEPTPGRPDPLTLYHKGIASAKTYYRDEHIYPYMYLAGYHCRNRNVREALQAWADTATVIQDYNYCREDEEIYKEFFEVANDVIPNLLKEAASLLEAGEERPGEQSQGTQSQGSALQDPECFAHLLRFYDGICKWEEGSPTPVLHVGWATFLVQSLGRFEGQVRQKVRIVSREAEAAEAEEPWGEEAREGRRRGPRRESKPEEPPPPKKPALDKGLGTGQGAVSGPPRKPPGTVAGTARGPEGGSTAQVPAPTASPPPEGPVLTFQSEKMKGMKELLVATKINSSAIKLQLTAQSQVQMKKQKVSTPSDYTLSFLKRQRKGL
SMILES,"activity change, negative = inhibition",Potency
Cn1c(=O)[nH]c(=O)c2c1nc(Br)n2CCSc1nc2ccccc2o1,-2.42% [at 383 µM],
O=C(Nc1cc(Br)ccc1O)c1cc(-c2ccc3c(c2)OCO3)on1,-2.75% [at 383 µM],
CCCOc1ccc(C(=O)NNC(=S)NC(=O)c2cc(-c3ccc(Cl)cc3)nc3ccccc23)cc1,-18% [at 383 µM],
Cc1ccc(C2=NN(C(=O)c3ccccc3F)C(c3ccccc3F)C2)cc1 (centres undefined),-10.9% [at 383 µM],
O=C(Nc1ccc2c(c1)OCO2)c1ccccc1,0.989%,
CCOC(=O)C1CCN(CC(O)COCc2ccccc2)CC1 (centres undefined),-0.832% [at 383 µM],
Cc1cc2c(N)cccc2nn1,16.7%,
O=C(O)CCC(=O)Nc1ccc(SSc2ccc(NC(=O)CCC(=O)O)cc2)cc1,7.72% [at 383 µM],
O=c1cc(O)c2ccccc2n1Cc1ccccc1F,0.617%,
O=C(NNCS(=O)(=O)O)c1ccncc1,-1.81%,
CCOc1ccc(NC(=O)c2cccc(OC(=S)N3CCC(C)CC3)c2)cc1,-5.98%,
CN1[C@H](CC(=O)c2ccccc2)CCC[C@H]1C[C@@H](O)c1ccccc1,0.991% [at 383 µM],
Cc1cccc(NC(=S)NC(NC(=O)OCc2ccccc2)C(Cl)(Cl)Cl)c1 (centres undefined),-17.5% [at 383 µM],
CN1C[C@@H]2C[C@H]1CN2c1cc2c(cc1F)c(=O)c(C(=O)O)cn2C1CC1,5.01%,
CCOc1ccc(C2Nc3ccc4ccccc4c3-c3c2c(=O)oc2ccccc32)cc1 (centres undefined),-28.1%,
COC(=O)Cc1c(C)nc2nc(-c3ccc(OC)cc3)[nH]n2c1=O,-3.42% [at 383 µM],
COc1cccc(C(=O)/C=C/Nc2ccc(S(=O)(=O)Nc3ccc(C(C)=O)cc3)cc2)c1,-17.8% [at 383 µM],

SMILES,"activity change, negative = inhibition",Potency
CCCC(c1nnnn1Cc1cccs1)N1CCN(C2CCCC2)CC1 (centres undefined),-23.6%,
CCC(=O)NC(=S)Nc1ccc(NC(=S)NC(=O)c2ccc(C)cc2)cc1,-19.9%,
CCCN(CCC)CCCNC(=S)Nc1ccc2nc(N3CCCC3)cc(C)c2c1,13.3%,
CN(C)CCc1c[nH]c2ccc(CC3COC(=O)N3)cc12 (centres undefined),-6.18% [at 383 µM],
NC(=NCCCCCCN=C(N)/N=C(\N)Nc1ccc(Cl)cc1)/N=C(\N)Nc1ccc(Cl)cc1,,282 µM (active)
COc1ccc(C2=C(CN(C)C)C(c3ccccc3)c3ccccc3O2)cc1 (centres undefined),1.78%,
O=C(NC(=S)Nc1nc(-c2ccc(Br)cc2)cs1)c1cccnc1,-24.2%,
Cc1ccc(C(=O)Sc2cccccc2=O)cc1,17.3% [at 383 µM],
CNC[C@H](CC1CCCCC1)NC[C@H](Cc1ccccc1)NCCC12CC3CC(CC(C3)C1)C2,,251 µM (active)
Cc1c(F)cccc1NS(=O)(=O)c1ccc2c(c1)c(C)cc(=O)n2C,7.52%,
O=C(Nc1ccc(F)c(Cl)c1)c1cc(-c2ccco2)on1,-9.72%,
COc1cccc(-c2nn(-c3ccccc3)cc2/C=C\C(=O)c2cccs2)c1,3.61%,
CC(=O)N1CCCc2cc(S(=O)(=O)N3CCCC(C(=O)N4CCN(c5ccccc5)CC4)C3)ccc21 (centres undefined),-9.1%,
Cc1ccc(C(C[N+](=O)[O-])c2c(C)[nH]n(-c3ccccc3)c2=O)cc1 (centres undefined),-6.55%,
O=C(CCn1nc(-c2ccccc2)ccc1=O)N1CCN(c2ccccn2)CC1,4.1%,
CC(CC(=O)Nc1nc2ccccc2[nH]1)n1ccnc1 (centres undefined),2.97%,
CC(=O)c1cccc(NS(=O)(=O)c2ccc(N/C=C\C(=O)c3ccc(F)cc3)cc2)c1,-12.9%,
